Dicer processing: inhibitors of Dicer pre-microRNA processing, primary screen, biochemical, cat-ELCCA, chemiluminescence. z-score at 25 µM. actives 6% (n = 47,000). cat-ELCCA pre-miR-21 Dicer processing; hits give high values. Endoribonuclease Dicer (Homo sapiens), Q9UPY3. AID 1347074, 2019; in the data active means z-score above about 3, passing the limit was not always enough;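 further: plate controls were vehicle for no effect and no enzyme for full effect; higher signal means more uncleaved substrate so more Dicer inhibition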
* = called active by the depositor. The sample as a whole holds a higher share of hits than the screen did.

SMILES	Dicer processing
O=C(CSc1nc2ccccc2nc1N1CCCC1)N1CCN(C2CCCCC2)CC1	3.01*
CC1CN(Cc2ccc3c(c2)OCO3)C(=O)C(=O)N1Cc1ccc2c(c1)OCO2 (stereo not drawn)	2.52
CNc1nc(C(N)=O)nc(N2CCOCC2)n1	0.69
N#CCSc1n[nH]c(=O)n1-c1ccc(Cl)cc1	-2.31
CCNC(=O)Nc1nc2ccccc2s1	4.41*
C/C(=N\N=C1\NC(=O)C(CC(=O)O)S1)c1ccc(F)cc1 (stereo not drawn)	-0.96
COc1cc2c(cc1OC)C1=C(C#N)CN(CCc3ccccc3)CN1CC2	1.05
COc1cccc(C2Nc3ccccc3NC3=C2C(=O)CC(c2ccc(OC)c(OC)c2)C3)c1 (stereo not drawn)	-0.54
CC(C)(C)NC(=O)c1nn2c(c1Br)NC(c1ccccc1)CC2C(F)(F)F (stereo not drawn)	-0.07
OCCNc1ncnc2ccccc12	0.02
c1ccc(-n2cnc3cc(NCc4ccccn4)ccc32)cc1	2.56
O=C1CCC2C(=O)N(CC(=O)N3CCCC3)C(=O)C2C1 (stereo not drawn)	-0.13
CN(C)C(=O)c1c(NC(=O)c2ccccc2)sc2c1CCCC2	-0.15
Cc1ccc(-c2n[nH]c(=O)c3ccccc23)cc1S(=O)(=O)NC(C)C	3.58*
O=c1sc2ccccc2c(Nc2ccccc2)c1[N+](=O)[O-]	3.58*
O=C(COC(=O)c1ccc(C(O)c2ccccc2)cc1)c1ccccc1 (stereo not drawn)	3.98*
CCOC(=O)/C(C#N)=C/c1ccc(C)o1	1.55
O=c1c(Cc2ccccc2)c(O)c2ccccc2n1Cc1ccccc1	-1.74
Cc1cc(=O)c2c(Cl)ccc(C)c2[nH]1	-1.67
Cc1ccc(C(=O)COC(=O)c2cccc(N3C(=O)c4c(C)nc5ccccc5c4C3=O)c2)cc1	0.43
Oc1ccc(-c2csc(Cc3c[nH]c4ccccc34)n2)cc1O	5.61*
CC(C)n1c(Oc2ccc(F)cc2)nc2c1c(=O)n(C)c(=O)n2C	0.6
CCOCCOC(=O)C1=C(C)NC2=C(C(=O)CCC2)C1c1ccc(C(=O)OC)cc1 (stereo not drawn)	4.84*
CCOc1ccc(C2C(C(=O)OCc3ccccc3)=C(C)NC3=C2C(=O)CC(C)(C)C3)cc1OC (stereo not drawn)	0.34
CC(C)C[C@H](NC(=O)c1ccc(Cl)cc1Cl)C(=O)O	2.21
SMILES	Dicer processing
C/C(Cc1ccccc1)=N\NC(=O)c1ccncc1	-0.68
Cc1nc2ccccc2c2c1C(=O)N(c1cccc(C(=O)OCC(=O)C(C)(C)C)c1)C2=O	-1.54
CCOC(=O)c1ccc(N=C(N)SCc2ccccc2)cc1	2.16
O=[N+]([O-])c1ccc(OC2CCC3CCC2C3)cc1 (stereo not drawn)	-2.31
CCOC(=O)/C(C#N)=C/c1csc([N+](=O)[O-])c1	3.07*
COc1ccc(/C=C2N=C(/C=C/c3ccccc3)OC/2=O)cc1	4.41*
Cc1cc(F)ccc1S(=O)(=O)N(C(=O)c1cccnc1)c1ccc2oc(=O)sc2c1	4.84*
CS/C(=N/S(=O)(=O)c1ccc(-n2nc(C(F)(F)F)cc2-c2cccs2)cc1)NNC(=O)Nc1ccccc1	4.44*
Cn1c(=O)c2c(nc(CN3CCCCC3)n2CCN2CCOCC2)n(C)c1=O	-2.24
CC12C(=O)N(c3ccc(F)cc3)C(=O)C1ON(c1ccccc1)C2c1ccccc1O (stereo not drawn)	0.75
Cn1c(=O)c2c(-c3ccccc3)n(CCCO)cc2n(C)c1=O	5.83*
CC(=O)Nc1ccc(S(=O)(=O)Nc2ccc(-c3csc(C)n3)cc2)cc1Cl	-0.43
COC(=O)c1sccc1Oc1ccc(Cl)cc1N1C(=O)CCC1=O	1.48
CC(C)c1ccc(C2Sc3ccccc3N=C3c4ccccc4OCC32)cc1 (stereo not drawn)	-0.67
Cc1c(-c2ccn[nH]2)sc2nc(C(F)(F)F)nn12	-3.27
CC(C(=O)O)N1C(=O)C2CCCCC2C1=O (stereo not drawn)	0.89
CSc1nc2ccccc2c(=O)n1CC(=O)C(C)(C)C	1.54
COc1cccc(C2N=C(N)Nc3nc4ccccc4n32)c1 (stereo not drawn)	2.07
CCOC(=O)Nc1ccc2c(c1)N(C(=O)NC)c1ccccc1CC2	3.52*
Cc1cc(C)nc(Nc2nc3ccccc3o2)n1	4.64*
COC(=O)c1cn(CCOc2ccc(F)cc2)c2ccccc12	2.25
COc1ccc(/C(C#N)=C/c2cn[nH]c2)cc1	-0.82
CC1CCc2c(sc(NC(=O)c3ccco3)c2C(=O)O)C1 (stereo not drawn)	1.51
CN(C)c1ccc(/C=C2\C(=O)Nc3ccccc32)cc1C#N	0.05
O=C(Nc1cc(-c2nc3cc(Cl)ccc3o2)ccc1Cl)c1ccco1	1.25
SMILES	Dicer processing
Cc1[nH]nc2c1C(c1ccccc1)C(C#N)=C(N)O2 (stereo not drawn)	-1.19
COc1cccc(C2c3c(oc4ccccc4c3=O)C(=O)N2Cc2ccc3c(c2)OCO3)c1 (stereo not drawn)	0.35
C(/C=C/C=C/Nc1ccccc1)=Nc1ccccc1	0.52
COc1ccc(C2Nc3c(C)cccc3-c3cc(C)nn32)c(OC)c1 (stereo not drawn)	-0.71
Cc1cc2nc3n(c2cc1C)C(O)C=C(c1ccccc1)S3 (stereo not drawn)	0.78
CN(C)c1ccc(/C=C(\C#N)c2ccc([N+](=O)[O-])cc2)cc1[N+](=O)[O-]	-0.29
Cc1ccc(C(=O)CN2/C(=C(/O)c3ccccc3)C(=O)c3ccccc3S2(=O)=O)c(C)c1	-0.63
CCOC(=O)c1sc(-c2ccccc2)nc1CSc1ccc(Cl)cc1	1.77
Cc1ccc2[nH]c(C)c(CN3CCCC(C)C3)c(=O)c2c1 (stereo not drawn)	0.14
O=C(c1cnn2c1NC(c1ccccc1)CC2C(F)(F)F)N1CCCCC1 (stereo not drawn)	0.97
Cc1nn(-c2ccccc2)c2c1C(c1ccc(Cl)cc1)C1=C(CC(C)(C)CC1=O)N2 (stereo not drawn)	-0.18
Cc1cc(C(=O)N/N=C/c2ccc([N+](=O)[O-])s2)nn1-c1c(Cl)cc(Cl)cc1Cl	0.12
Cc1nnc2c(N3CCOCC3)nc3ccccc3n12	-0.14
COCc1cc(N2CCCCC2)nc(-c2csc(C)n2)n1	0.02
O=C1c2nccnc2C(=O)N1c1cc(Cl)c(-n2cccc2)cc1Cl	1.26
O=C1c2ccccc2C(=O)N1CN1CCSCC1	0.66
CC(C)Cc1nc(SCC(=O)c2ccccc2)n[nH]1	-0.18
O=c1oc(-c2cccnc2Oc2ccccc2)nc2cccc(F)c12	0.77
COc1ccc(C2=NN3C(C2)c2ccccc2OC3c2cccs2)cc1 (stereo not drawn)	1.52
CCCN1C(=O)C2(/C(=C(/O)c3ccc(OC)cc3)C(=O)C(=O)N2CCCOC)c2ccccc21 (stereo not drawn)	3.11*
CCOc1nc(-c2ccc(C)cc2)ccc1-c1noc(-c2ccco2)n1	1.24
Cc1ccc(S(=O)(=O)Nc2n[nH]c(-c3ccc(C(C)(C)C)cc3)c2Br)cc1	-6.05
CCOC(=O)Cc1cc(C)[nH]c1C(=O)OCC	0.19
